Experimental data from PubChem BioAssay (NCI).
About 79,000 compounds went through this panel and 15% of them were active in at least one assay; those are over-represented in the sample as a whole. The source made the active and inactive calls. No stated cut-off is given here; in the data, active means growth inhibition above about 70%; inactive means the rest.

Legend:
[1] = NCI Yeast Anticancer Drug Screen. Data for the rad50EPP+ strain (AID 151);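 further: 0% = growth of vehicle-treated control cultures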; details: S. cerevisiae rad50 mutant strain, hits give high values
Procedure, shortened: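 Measured: growth inhibition of rad50EPP+ yeast. Reference: vehicle-treated controls. Screen uses strains with defined genetic alterations in DNA damage repair or cell cycle control.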

[2] = NCI Yeast Anticancer Drug Screen. Data for the rad50 strain (AID 155);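 further: 0% = growth of vehicle-only cultures of the same strain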; details: S. cerevisiae rad50 strain growth inhibition, hits give high values
Procedure, shortened: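 Yeast carrying a defined DNA repair defect were exposed to test compounds, and growth was compared with vehicle-treated controls to give percent inhibition.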

[3] = NCI Yeast Anticancer Drug Screen. Data for the mec2-1 strain (AID 157); details: S. cerevisiae mec2-1 strain, hits give high values
Procedure, shortened: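 Compounds were applied to mec2-1 yeast cells. Their growth was then compared with that of vehicle-treated cultures to give growth inhibition.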

[4] = NCI Yeast Anticancer Drug Screen. Data for the rad14 strain (AID 159);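 further: 0% = growth of vehicle-treated control cultures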; details: S. cerevisiae rad14 strain growth inhibition, hits give high values
Procedure, shortened: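 Yeast cells carrying a defined DNA-repair defect were exposed to compounds, and growth inhibition was calculated relative to vehicle-treated control cultures.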

[5] = NCI Yeast Anticancer Drug Screen. Data for the sgs1 mgt1 strain (AID 161);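 further: 0% = growth of cultures given vehicle only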; details: S. cerevisiae sgs1 mgt1 strain, hits give high values
Procedure, shortened: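 Growth of a repair-deficient yeast mutant was monitored after compound treatment and expressed as inhibition relative to vehicle-treated cultures.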

[6] = NCI Yeast Anticancer Drug Screen. Data for the CLN2oe strain (AID 163);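 further: 0% = growth of vehicle-only control cultures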; details: S. cerevisiae CLN2oe strain, hits give high values
Procedure, shortened: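 Cells of an engineered yeast line with disturbed cell-cycle regulation are treated with compound. Inhibition of growth is then calculated relative to the vehicle-treated reference.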

[7] = NCI Yeast Anticancer Drug Screen. Data for the cln2 rad14 strain (AID 165);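 further: 0% = growth equal to vehicle treated cultures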; details: S. cerevisiae cln2 rad14 strain, hits give high values
Procedure, shortened: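 Strain: cln2 rad14 yeast, altered in cell cycle control and DNA damage repair. Read-out: growth inhibition vs vehicle.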

[8] = NCI Yeast Anticancer Drug Screen. Data for the bub3 strain (AID 167); details: S. cerevisiae bub3 mutant strain, hits give high values
Procedure, shortened: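 Compounds were applied to a genetically altered yeast strain carrying a cell-cycle control defect. Growth inhibition was scored against vehicle-treated controls.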

[9] = NCI Yeast Anticancer Drug Screen. Data for the mlh1 strain (AID 171);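 further: 0% = growth of vehicle-treated control cultures of the same strain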; details: S. cerevisiae mlh1 strain growth inhibition, hits give high values
Procedure, shortened: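 Test agents were incubated with yeast bearing a defined DNA damage repair or cell cycle control alteration; values are growth inhibition normalised to vehicle-treated cultures.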

[10] = NCI Yeast Anticancer Drug Screen. Data for the sgs1 strain (AID 173);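 further: 0% = growth of vehicle-only control cultures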; details: S. cerevisiae sgs1 mutant, hits give high values
Procedure, shortened: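 Strain with an altered DNA repair or cell cycle pathway exposed to compound. Growth then measured. Value = inhibition versus vehicle control.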

[11] = NCI Yeast Anticancer Drug Screen. Data for the mlh1 rad18 strain (AID 175); details: S. cerevisiae mlh1 rad18 strain growth inhibition, hits give high values
Procedure, shortened: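 A repair-deficient yeast strain is exposed to test compound, and growth is scored relative to vehicle-treated controls.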

[12] = NCI Yeast Anticancer Drug Screen. Data for the rad18 strain (AID 177); details: S. cerevisiae rad18 mutant growth inhibition, hits give high values
Procedure, shortened: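 DNA-repair-defective yeast; compound treatment; growth inhibition scored against vehicle.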

[13] = at 5.0 µM (retest, dose inferred, filed as 0.5)
[14] = at 50.0 µM (retest, dose inferred, filed as 5.0)

Measured: growth inhibition

CCC1SC(=S)N(c2ccc(Cl)cc2)C1=O (stereo not drawn)
inactive: [1]; at 1.2 µM -5% | [1]; at 3.7 µM 21% | [1]; at 11.0 µM 42% | [2]; at 1.2 µM -17% | [2]; at 3.7 µM -19% | [2]; [13] 8% | [2]; at 11.0 µM 6% | [2]; [14] 35% | [2]; at 50.0 µM 45% | [3]; at 1.2 µM -3% | [3]; at 3.7 µM -5% | [3]; [13] 1% | [3]; at 11.0 µM -6% | [3]; at 33.0 µM -9% | [3]; [14] 43% | [3]; at 50.0 µM 26.7% | [3]; at 100.0 µM 16% | [4]; at 1.2 µM 4% | [4]; at 3.7 µM 1% | [4]; at 11.0 µM 12% | [4]; at 33.0 µM 26% | [5]; [13] 4% | [5]; [14] 68% | [5]; at 50.0 µM 66% | [6]; at 1.2 µM -9% | [6]; at 3.7 µM -10% | [6]; at 11.0 µM -16% | [6]; at 33.0 µM -20% | [7]; [13] -3% | [7]; [14] -4% | [7]; at 50.0 µM -11.6% | [8]; at 1.2 µM -11% | [8]; at 3.7 µM -10% | [8]; [13] -6% | [8]; at 11.0 µM -13% | [8]; at 33.0 µM 22% | [8]; [14] 44% | [8]; at 50.0 µM 6.05% | [9]; at 1.2 µM -14% | [9]; at 3.7 µM -10% | [9]; at 11.0 µM -10% | [9]; at 33.0 µM 48% | [10]; at 1.2 µM -8% | [10]; at 3.7 µM -8% | [10]; at 11.0 µM 22% | [11]; [13] 0% | [11]; at 50.0 µM 65% | [12]; at 1.2 µM -8% | [12]; at 3.7 µM -10% | [12]; at 11.0 µM -3% | [12]; at 33.0 µM 48%
active: [1]; at 33.0 µM 96% | [1]; at 100.0 µM 98% | [2]; at 33.0 µM 84% | [2]; at 100.0 µM 96% | [4]; at 100.0 µM 75% | [6]; at 100.0 µM 75% | [8]; at 100.0 µM 97% | [9]; at 100.0 µM 97% | [10]; at 33.0 µM 75% | [10]; at 100.0 µM 98% | [11]; [14] 71% | [12]; at 100.0 µM 87%
